Compound activity from PubChem.
RORgamma inh: inhibitors of mouse ROR gamma transcriptional activity. P51450. Drosophila S2 Gal4-RORgamma UAS-luciferase reporter, 20 h. Potency, µM (series often up to 53.6 µM), without a hit: top-dose activity change, negative = inhibition, most hits filed as inhibitors. actives 5.4% (n = 310,000); further: potency means the concentration at half of the fitted maximal effect; nearly all actives have a fitted effect of over 60% in size
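Schneider cells (Drosophila), stable Gal4 DBD–ROR gamma + UAS-luc; 1 hr cmpd preincubation; Cu2+ induction 700 uM final; 20 hr ambient; luminescence.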
TrxR1 inh: inhibitors of rat thioredoxin reductase 1. recombinant rTrxR1, NADPH fluorescence consumption, selenite substrate. O89049. Potency, µM (titrated, usually from 114 µM), inactives show at the top dose activity change, negative = inhibition, hits mostly inhibitors. AID 588453. actives 1% (n = 390,000); further: potency means the concentration at half of the fitted maximal effect; nearly all actives have a fitted effect of over 65% in size
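Rat TrxR1 (90 nM in the dispensed reagent) was pre-reduced with 400 uM NADPH for 5 min at room temperature, then incubated with compound for 15 min. After 400 uM selenite was added, NADPH fluorescence (Ex 340/Em 450 nm) was followed for 8 min.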
Gal4-VP16 FLuc: Gal4-VP16 reporter inhibition counter-screen. Potency, µM (highest dose often 53.6 µM), for the others: at the highest dose activity, negative = inhibition, most hits filed as inhibitors. AID 2546. actives 3.5% (n = 310,000). Drosophila S2 Gal4-VP16 UAS-luciferase, luminescence, 20 h;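 further: Gal4-VP16 expression switched on by copper sulfate through the metallothionein promoter; potency means the concentration at half of the fitted maximal effect; nearly all actives have a fitted effect of over 50% in size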
GALK inh: galactokinase (human) inhibition. actives 0.007% (n = 270,000). P51570. Potency, µM (titrated, usually from 57.5 µM), without a hit: at the highest dose activity change, negative = inhibition, hits mostly inhibitors. Purified GALK, Kinase-Glo residual ATP luminescence; further: potency means the concentration at half of the fitted maximal effect
Target sequence (P51570 whole entry, looked up): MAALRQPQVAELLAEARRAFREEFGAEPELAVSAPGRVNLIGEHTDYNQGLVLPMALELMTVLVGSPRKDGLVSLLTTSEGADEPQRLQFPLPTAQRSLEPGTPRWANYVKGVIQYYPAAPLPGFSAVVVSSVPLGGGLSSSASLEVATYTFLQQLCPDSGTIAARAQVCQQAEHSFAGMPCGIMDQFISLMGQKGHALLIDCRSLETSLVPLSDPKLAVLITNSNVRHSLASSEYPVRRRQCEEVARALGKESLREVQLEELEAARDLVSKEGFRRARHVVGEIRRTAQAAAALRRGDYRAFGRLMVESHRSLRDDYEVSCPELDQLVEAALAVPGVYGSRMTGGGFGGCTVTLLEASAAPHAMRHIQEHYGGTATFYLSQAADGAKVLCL
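5 nM enzyme, 35 uM ATP, 100 uM galactose, 20 mM HEPES pH8.0, 5 mM MgCl2; 1 h RT; residual ATP by Kinase-Glo Plus luminescence, qHTS format.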
Coupling enz: counter-screen for Giardia aldolase inhibitors: coupling enzyme system | coupling enzyme system counterscreen, AmpLite Red fluorescence | actives 0.67% (n = 290,000) | activity change, negative = inhibition, % at 58.2 µM, hits read low | AID 2472; in the data active means activity change below about -30%
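Fluorescence at 525 nm excitation and 598 nm emission measured inhibition of the coupled detection system without aldolase. Compounds (at 57.5 uM final) were preincubated 10 min at room temperature with coupling enzyme reagent before a 20 min substrate/AmpLite Red step.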
TrxR1 substrate: is turned over as a substrate by rat TrxR1. O89049. purified TrxR1 substrate turnover, NADPH consumption readout. Potency, µM (highest dose often 114 µM), inactives show top-dose activity change, negative = substrate turnover. actives 0.01% (n = 390,000). AID 588456; further: potency means the concentration at half of the fitted maximal effect; nearly all actives have a fitted effect of over 50% in size
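Rat TrxR1, dispensed at 90 nM, was prereduced with 400 uM NADPH (final) for 5 min at ~22 deg C, then incubated with compound 15 min before 400 uM selenite. A first-read NADPH fluorescence drop versus no-compound background flagged substrates.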
Active calls of the source: *; ? = inconclusive; . = no result shown; [ ] = dose if it differs, or a comment. Sampled rows, rich in hits. Any-hit rate of the full collection: about 5.9%. Unless noted, the call rests on the fitted dose curve; in most records, active means well fitted curve in the direction sought with a large enough effect; inconclusive means small, poorly fitted or top-dose-only effect, or another doubt; inactive means no such curve, though single readings can be large; an effect the other way counts as inactive or inconclusive. On the % scale 0 is the no-effect control and ±100 the full control effect.

SMILES	RORgamma inh	TrxR1 inh	Gal4-VP16 FLuc	GALK inh	Coupling enz	TrxR1 substrate
Cc1ccc(C)c(NS(=O)(=O)c2ccc(OCC(=O)N3CCOCC3)cc2)c1	39%	-11%	5%	0%	2	-8%
Fc1ccc(-c2cc3nc4c(c(N5CCOCC5)n3n2)CCCC4)cc1	3.2µM*	27%	-11%	6%	-2	19%
C[C@H](NC(=O)c1nc[nH]c1C(=O)NCC(=O)OC(C)(C)C)C(=O)OC(C)(C)C	13µM*	12%[57.1 µM]	?	-2%	0	8%[57.1 µM]
COc1ccc(S(=O)(=O)N(C)c2ccc(C(=O)Nc3c(C)n(C)n(-c4ccccc4)c3=O)cc2)cc1	2%	-20%	-7%	-2%	0	-15%
O=C(COc1ccccc1[N+](=O)[O-])N/N=C/C=C/c1ccco1	?	-65%	?	-2%	.	-1%[57.1 µM]
O=C(Cc1ccc(Cl)cc1)Nc1ccccc1N1CCOCC1	-18%	-6%	0%	2%	1	-6%
COc1ccc(CC(=O)N2CCN(c3ccccn3)CC2)cc1	?	5%	-9%	-3%	1	12%
Cc1cccc(-n2c(-c3ccncc3)n[nH]c2=S)c1C	-28%	?	-10%	0%	6	0%
CC1(C)Cc2nc3[nH]c(=S)n(-c4ccccc4)c(=O)c3cc2CO1	.	?	.	.	.	-1%[57.1 µM]
CC(OC(=O)/C=C/c1ccc(Br)cc1)C(=O)N1CCOCC1 (configuration not stated)	.	3%	.	.	.	-6%
Cc1cccc(C(=O)Nc2nnc(-c3ccco3)o2)c1	0.5µM*	10%[57.1 µM]	0.63µM*	-3%	-3	-2%[57.1 µM]
COC(=O)CCc1sc(Nc2ccccc2)nc1-c1ccc(OC)cc1	-28%	7%	-9%	-1%	0	-5%
c1ccc(-c2nc3ccccn3c2NCc2ccc3c(c2)OCO3)cc1	10µM*	9%[57.1 µM]	-6%	-2%	0	12%[57.1 µM]
COc1ccc(NC2=NCC(Cc3ccc(Br)cc3)S2)cc1 (configuration not stated)	?	5%	3.5µM*	2%	-10	-7%
O=Cc1[nH]c2ccccc2c1N(C(=O)CCl)c1ccc([N+](=O)[O-])cc1	36%	11µM*	-9%	-18%	-1	-6%
CC(C)C[C@H](N)c1nnc(SCc2ccc(Cl)cc2Cl)o1	.	10%	.	.	.	4%[11.4 µM]
Cc1csc(NC(=O)c2cc(C)nc3ccccc23)n1	11µM*	9%[57.1 µM]	-13%	-6%	1	-5%[57.1 µM]
O=C(O)COc1ccc(/C=N/NC(=O)COc2nsnc2N2CCOCC2)cc1	4%	-19%	-1%	4%	1	-11%
Cc1ccc(/C=C/C(=O)Nc2ncc(C)s2)o1	-18%	40µM*	?	1%	-11	5%
CC1=C(C(=O)c2ccccc2)C(c2ccc(O)cc2)NC(=S)N1 (configuration not stated)	-20%	10%	9%	0%	5	4%
CCC(Oc1ccc(Br)cc1Cl)C(=O)Nc1nnc(C2CC2)s1 (configuration not stated)	13µM*	-10%	?	-8%	.	-4%
CC(/C=N/N1CCN(c2ccccc2)CC1)=C\c1ccccc1	16%	30%	4%	3%	1	5%
C=CCn1c(-c2ccccc2)n[nH]c1=S	?	-23%	0%	-2%	-7	9%[57.1 µM]
COc1ccc(-c2ccc(/C=C3\C(=O)N(c4ccccc4)N=C3c3ccccc3)o2)c([N+](=O)[O-])c1	-17%	-2%	-8%	6%	0	-4%
C=CCNC(=S)Nc1sc2c(c1C(=O)OCC)CCN(C(=O)OCC)C2	2.5µM*	-3%	6.3µM*	-4%	0	5%
SMILES	RORgamma inh	TrxR1 inh	Gal4-VP16 FLuc	GALK inh	Coupling enz	TrxR1 substrate
COC(=O)c1ccc2nc(-c3ccc(S(C)(=O)=O)cc3)cn2c1	1%	25%[57.1 µM]	-17%	1%	1	45%[57.1 µM]
Cc1cc(-c2n[nH]c(=S)o2)c(C)n1-c1ccccc1	13µM*	7%	?	-5%	8	6%
COc1cc2c(cc1OC)CN(CC(=O)Nc1ccccc1C(=O)NC1CC1)CC2	.	30%	.	.	.	5%
CC(C)C[C@H](NC(=O)c1nc[nH]c1C(=O)N1CCC(C)CC1)C(=O)OC(C)(C)C	16µM*	-10%	?	6%	3	-9%
CN(C)c1ccc2c(-c3ccccc3)c3ccc(=[N+](C)C)cc-3oc2c1	?	.	3.2µM*	.	20	.
Cc1cccn2c(=O)c3cc(C#N)c(=NC(=O)c4ccco4)n(Cc4ccco4)c3nc12	9%	2%	-3%	2%	0	29%
O=C(Cc1ccc(F)cc1)NCCc1csc2nc(-c3ccc(Cl)cc3)nn12	.	-4%[57.1 µM]	.	.	.	-2%[57.1 µM]
O=C(CCl)N1CCN(C(=O)C2COc3ccccc3O2)CC1 (configuration not stated)	.	28µM*	.	.	.	5%
CCc1ccc(C(C)NC(=S)NC2CCCCC2)cc1 (configuration not stated)	2.2µM*	15%	3.2µM*	0%	5	-1%
COC(=O)c1sccc1N/N=C/c1cccc(OC)c1O	?	9%	16µM*	-1%	1	-7%
O=C(Nc1ccc(F)cc1)c1ccc(C(=O)N2CCCC(O)C2)cc1 (configuration not stated)	.	10µM*	.	.	.	14%[57.1 µM]
O=C(N/N=C/c1ccc(N2CCCCC2)o1)C(O)(c1ccccc1)c1ccccc1	11µM*	.	13µM*	1%	-7	.
C=CC1=C2C=C(C3CC3)N(Cc3ccccc3)C=C2C(=O)C(C)(OC(=O)c2ccco2)C1=O (configuration not stated)	.	.	.	.	-36*	.
CC1CC(C)CN(CCCNC(=O)CN2C(=O)CSc3ccc(S(=O)(=O)N4CCCCC4)cc32)C1 (configuration not stated)	1%	25%	4%	8%	-6	4%
COc1ccc(OCCn2c(CCNC(=O)C3CCCCC3)nc3ccccc32)cc1	.	-1%	.	.	.	-1%
O=C(N/N=C/c1ccc([N+](=O)[O-])o1)c1ccc(NS(=O)(=O)c2cccs2)cc1	33%	10µM*	-4%	-2%	6	-3%
Oc1oc(-c2cccc3ccccc23)nc1/C=N/c1nccs1	8.9µM*	-13%[57.1 µM]	13µM*	-2%	0	-2%
C=CCc1cccc2cc(C(=O)Nc3ccc(CC(=O)O)cc3)c(=O)oc12	4µM*	8%[57.1 µM]	?	4%	8	-5%
CCOC(=O)N1CCC(n2c(=S)[nH]c3ccccc3c2=O)CC1	8.9µM*	-6%[57.1 µM]	7.1µM*	-1%	5	0%[57.1 µM]
Cc1cc(C(=O)N/N=C/C=C/c2ccc3c(c2)OCO3)n[nH]1	?	4%[57.1 µM]	1%	-4%	3	7%
Cc1nn2c(C)nc3sc4c(c3c2nc1=O)CC(C)(C)OC4	1%	13%	-2%	0%	0	9%
COC(=O)c1cc(OC)c(OC)cc1N1C(=O)CCCC1=O	15%	12%[2.29 µM]	3%	-3%	-1	2%[57.1 µM]
